Test results published in PubChem BioAssay AID620 (Sanford-Burnham Center for Chemical Genomics, 2007).
Hit rate of the full screen: of about 87,000 compounds, about 360 (0.41%) were called active. Cut-off read from the data, not from the text of the source: active = cytotoxicity above about 50%; inactive = the rest. This excerpt belongs to a sample that is enriched for actives.

assay: HT1080 cell viability loss – fluorescence readout (AID 620); settings: at 10 µM, hits give high values;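 note: cells exposed to compound overnight then 4 h with Alamar Blue; 0% = vehicle DMSO and 100% = killing control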

Row | Structure (SMILES) | cytotoxicity
1 | CC(=O)c1cccc(NC(=O)c2cc3ccccn3n2)c1 | 6.1% (inactive)
2 | COc1ccc(C)cc1NC(=O)NC1CCN(Cc2ccccc2)CC1 | 3% (inactive)
3 | Cc1cccc(-n2nnnc2SCC(=O)NCCN2C(=O)CSC2=O)c1 | -3.3% (inactive)
4 | COc1ccc(OC)c(Nc2nc(N)nc(-c3cc4ccccc4o3)n2)c1 | 4.8% (inactive)
5 | CC(=O)N1CCc2cc(S(=O)(=O)NC(C(=O)Nc3nc(C)cs3)C(C)C)ccc21 (centres undefined) | 11.9% (inactive)
6 | CCC1=Nc2cc(C(=O)NCCCOC(C)C)ccc2Sc2ccccc21 | 39.6% (inactive)
7 | Cc1cccc(NC(=S)N2N=CCC2c2ccccc2)c1 (centres undefined) | -1.4% (inactive)
8 | COc1cc2[nH]cc(C(=O)NCCc3ccccc3)c(=O)c2cc1OC | 5.3% (inactive)
9 | COc1ccccc1N(C(=O)c1snc(C(N)=O)c1N)C(C(=O)NC1CCCC1)c1ccco1 (centres undefined) | -5.3% (inactive)
10 | CCOC(=O)c1[nH]c2c(c1C)C(=O)CC(c1ccc(F)cc1)C2 (centres undefined) | 70.2% (active)
11 | O=C(Cc1n[nH]c(=O)c2ccccc12)OCC(=O)c1ccc2c(c1)OCCO2 | 60.4% (active)
12 | O=C(N1CCN(c2ccccn2)CC1)N1c2ccccc2Sc2ccccc21 | 59.7% (active)
13 | COc1ccc(CS(=O)(=O)/C(Cl)=C(/Cl)C(=O)Nc2ccc(OC)nc2)cc1 | 63.1% (active)
14 | CCCC[C@@H]1C[C@H]1C(NC(=O)c1ccc(C(F)(F)F)cc1)c1ccc(C(=O)OC)cc1 (some centres undefined) | -11.3% (inactive)
15 | Nc1nc(SCC(=O)Nc2ccccc2Sc2ccc(Cl)cc2)n[nH]1 | 74.3% (active)
16 | COc1cccc(-c2nnc3n2N=C(c2cc(OC)ccc2OC)CS3)c1 | 5.5% (inactive)
17 | COc1ccc(CNC(=O)C2CC(c3ccc(F)cc3)=NO2)cc1 (centres undefined) | 3.2% (inactive)
18 | CSc1nc(NCC(C)C)nc(N2CCOCC2)n1 | 1% (inactive)
19 | CCOC(=O)C1=C(N)n2c(s/c(=C\c3ccco3)c2=O)=C(C(=O)OCC)C1c1ccco1 (centres undefined) | 36.1% (inactive)
20 | Cc1nn2c(-c3ccc(Cl)cc3Cl)nnc2s1 | 7.1% (inactive)
21 | Cc1onc(-c2ccccc2)c1C(=O)Nc1cc(C(F)(F)F)ccc1N1CCOCC1 | 59.2% (active)
22 | Cn1c(SCC(=O)Nc2ccc3c(c2)OCO3)nnc1-c1cnccn1 | 13.4% (inactive)
23 | CCC1CCCN1Cn1cnc2c([nH]c3ccccc32)c1=O (centres undefined) | 2.5% (inactive)
24 | CCn1c(SCC(=O)c2cc(C)n(C)c2C)nnc1-c1ccccc1 | 15.3% (inactive)
25 | Cc1cc(NCCO)nc(-n2nc(C)cc2C)n1 | -5.5% (inactive)

Row | Structure (SMILES) | cytotoxicity
26 | Cc1cc(F)c(F)c(C(=O)N2CCN(C)CC2)c1Cl | 6.8% (inactive)
27 | O=C(CSc1nnc(COc2ccc(Cl)cc2)o1)N1c2ccccc2CCc2ccccc21 | 62.4% (active)
28 | CCOC(=O)c1ccc2ncc(C(=O)OCC)c(NCc3ccco3)c2c1 | 1.9% (inactive)
29 | O=C(OCC(=O)N1CCN(c2ccccc2)CC1)C1=COCCO1 | -8.1% (inactive)
30 | COc1ccc(OC)c(NC(=O)CN2C(=O)c3ccccc3S2(=O)=O)c1 | -3.4% (inactive)
31 | CCN(CC)C(=O)CN(C#N)c1nc(NC(C)C)nc(NC(C)C)n1 | -2% (inactive)
32 | CC1=C(C)/C(=N/OC(=O)c2cccc([N+](=O)[O-])c2)C=CC1=O | 7.5% (inactive)
33 | O=S(=O)(c1cccc(-c2nc3ccccc3s2)c1)N1CCOCC1 | -1% (inactive)
34 | CC(=O)c1ccc(NC(=O)c2ccn[nH]2)cc1 | -0.3% (inactive)
35 | O=C(C1CCC(CNc2c(N3CCCCC3)c(=O)c2=O)CC1)N1CCCCC1 (centres undefined) | -4.8% (inactive)
36 | COc1ccc(Cl)cc1S(=O)(=O)N1CCN(C(=O)c2cc(OC)c(OC)c(OC)c2)CC1 | -2.5% (inactive)
37 | Oc1c(CN2CCOCC2)cc(COCc2ccccc2)c2cccnc12 | 20.5% (inactive)
38 | CC1CCCCN1CCn1c(=S)[nH]c2ncccc2c1=O (centres undefined) | 33.2% (inactive)
39 | CCCCOc1ccc(C(=O)N2CC(C)OC(C)C2)cc1 (centres undefined) | -6.4% (inactive)
40 | Cc1cccc(Nc2nn3c(=O)c4ccccc4nc3s2)c1 | 6.1% (inactive)
41 | CN1CCC(N(C)C(=O)c2ccccc2Nc2ccc(SC(F)F)cc2)CC1 | 5.3% (inactive)
42 | COc1ccc(CCN/C=C2/CC(=O)NC2=O)cc1OC | 0.2% (inactive)
43 | O=C(CNC(=O)c1ccc(Br)o1)Nc1cccc(-c2cnc3ccccc3n2)c1 | -7.7% (inactive)
44 | CCOC(=O)c1[nH]c(C)c(C(=O)Nc2ccc(Cl)cc2)c1C | 0.6% (inactive)
45 | NS(=O)(=O)c1ccc(CCNc2nc(CN3CCCCC3)nc3sc4c(c23)CCC4)cc1 | 28.3% (inactive)
46 | Cc1sc2ncnc(NCC3CCCO3)c2c1C (centres undefined) | -6.6% (inactive)
47 | CCCOc1ccc2nc(NC(=O)OC)[nH]c2c1 | 64.1% (active)
48 | N#CC1=C(c2ccccc2)N=P(N2CCOCC2)(N2CCOCC2)N=C1N1CCOCC1 | -10.4% (inactive)
49 | O=c1nc(N2CCOCC2)ccn1Cc1ccc(Br)cc1 | -6.8% (inactive)
50 | CC(CN1c2ccccc2Sc2ccccc21)N(C)C (centres undefined) | 11.7% (inactive)

Row | Structure (SMILES) | cytotoxicity
51 | Cc1onc(-c2ccccc2)c1C(=O)Nc1cccc(C#N)c1 | -1.8% (inactive)
52 | O=c1c2ccccc2nnn1CSc1nc2ccccc2c(=O)n1Cc1ccco1 | -4.3% (inactive)
53 | COc1ccc(CN(Cc2cccnc2)S(=O)(=O)c2ccc(-n3cnnn3)c(C)c2)cc1OC | -6.9% (inactive)
54 | CCCC(=O)Nc1ccc(NC(=O)CCc2ccccc2)cn1 | 8.6% (inactive)
55 | Cc1c(NC(=O)c2ccccc2)c(=O)n(-c2ccccc2)n1C | -12.6% (inactive)
56 | CC(C)CC(NC(=O)C1CCC(C)CC1)C(=O)NCc1ccccn1 (centres undefined) | 23.1% (inactive)
57 | COc1ccc(NC(=O)c2cc(OC)c(OC)c(OC)c2)cn1 | 3.1% (inactive)
58 | Cc1ccc2c(c1)c1c3n2CCN(C(=O)C2CC2)C3CCC1 (centres undefined) | -15.3% (inactive)
59 | COc1cc(C)c(Cl)cc1S(=O)(=O)n1cnc(C)c1 | -1.4% (inactive)
60 | CC(=O)Nc1ccccc1-c1nn[nH]n1 | -11.5% (inactive)
61 | O=C(Cn1cnc2ccccc2c1=O)OCC(=O)c1ccc2c(c1)OCCO2 | -7.6% (inactive)
62 | O=C(c1cccc(F)c1)N1CCN(Cc2c[nH]c3ccccc23)CC1 | 2.4% (inactive)
63 | CC(=O)OC(Cn1ccnc1)c1ccccc1 (centres undefined) | 7.8% (inactive)
64 | COc1cc(OC)c(NC(=O)CCc2ccccc2)cc1Cl | -15.4% (inactive)
65 | CN(C)c1ccc(C(=O)c2ccc(N(C)C)c3ccccc23)cc1 | 69.6% (active)
66 | CCC(C)NS(=O)(=O)c1ccc(-c2csnn2)s1 (centres undefined) | -2.6% (inactive)
67 | COc1cc(NC(=O)c2nccnc2C(=O)O)cc(OC)c1 | -8% (inactive)
68 | Cn1cc(/C=N/n2cnc3scc(-c4ccccc4)c3c2=O)c2ccccc21 | 52.6% (active)
69 | CC(/C=N/NC(=O)c1ccc(Br)cc1)=C\c1ccccc1 | -15.4% (inactive)
70 | CCOC(=O)CS(=O)(=O)c1ccccc1 | -4.5% (inactive)
71 | CC1=CC(C)(C)N(C(=O)CSc2nccn2C)c2cc(C)ccc21 | -6.8% (inactive)
72 | O=C1CC(c2cccs2)c2cc3c(cc2N1)OCO3 (centres undefined) | 13.7% (inactive)
73 | COc1cc([C@@H]2c3cc4c(cc3[C@H](O)[C@H]3COC(=O)[C@H]23)OCO4)cc(OC)c1OC | 68.5% (active)
74 | CCOc1cc(-c2noc(-c3ccncc3)n2)cc(Br)c1OC | -6.4% (inactive)
75 | COc1cc(OC)cc(C(=O)Nc2nc3ccccc3[nH]2)c1 | -1.1% (inactive)

Row | Structure (SMILES) | cytotoxicity
76 | CC(=O)N1c2ccccc2N(Cc2ccc(C)cc2C)C(=O)C1(C)C | 52.2% (active)
77 | Cc1noc(C)c1C(=O)N1CCN(CCc2ccccc2)CC1 | -0.7% (inactive)
78 | CCOc1ccccc1C1CC(=O)Nc2cc3c(cc21)OCO3 (centres undefined) | 67.2% (active)
79 | CC1=C(C(=O)OCc2ccccc2)C(c2ccco2)C2=C(CC(C)(C)CC2=O)N1 (centres undefined) | -6.1% (inactive)
80 | O=C(CSc1nc2c(c(=O)n1-c1ccc(Cl)cc1)SCC2)N1CCCC1 | -1.5% (inactive)
81 | O=C(c1cc(-c2ccccc2)nc2ccccc12)N1CCN(c2ccccn2)CC1 | -0.4% (inactive)
82 | OC1CCN(c2c3c(nc4cc(-c5ccc(F)cc5)nn24)CCC3)CC1 | -17.8% (inactive)
83 | O=C(Cn1nnc(-c2ccccc2NC(=O)c2cccs2)n1)Nc1ccccc1 | 0.3% (inactive)
84 | O=C(OCn1ncc(Br)c(Br)c1=O)c1ccc(F)cc1 | 95.8% (active)
85 | COCCNC(=O)COC(=O)/C=C/c1c(C)nn(Cc2ccc(Cl)cc2Cl)c1Cl | 5.2% (inactive)
86 | Cc1cc(NC(=O)C2CC(=O)OC2c2ccccc2)no1 (centres undefined) | 10.6% (inactive)
87 | O=C(NCC(c1ccc(F)cc1)N1CCOCC1)c1ccc(Br)o1 (centres undefined) | -5.4% (inactive)
88 | O=c1cc(-c2ccccc2)[nH]c2ccccc12 | 67.1% (active)
89 | Cc1cc(=O)[nH]c(-n2nc(C)cc2C)n1 | -0.8% (inactive)
90 | CCCC(=O)c1c(NC(C)C)cc(C)oc1=O | -2.5% (inactive)
91 | O=C(N1CCOCC1)n1nnc2ccccc21 | -1.4% (inactive)
92 | c1ccc2[nH]c(CSc3nc4ccccc4s3)nc2c1 | -3.3% (inactive)
93 | COC(=O)c1ccc(Oc2cc(C)nc(SC)n2)cc1 | 48.5% (inactive)
94 | CCSc1nnc(NC(=O)c2cccc(OCc3c(C)noc3C)c2)s1 | -11.1% (inactive)
95 | CCCn1c(=N)c(C(=O)NC2CCCC2)cc2c(=O)n3cccc(C)c3nc21 | 9.1% (inactive)
96 | Cc1cc(C)c2nc(SCC(=O)N3CC(=O)Nc4ccccc43)c(C#N)cc2c1 | 70.8% (active)
97 | Cn1c(=O)c2c(nc(Br)n2CC(=O)c2cccs2)n(C)c1=O | -2.7% (inactive)
98 | CCCCN1Cc2cc(C(=O)c3cc(F)ccc3O)cnc2NC1=O | -2.9% (inactive)
99 | COc1cc2c(cc1OC)C(c1cccc(OC)c1OC)CC(=O)N2 (centres undefined) | -0.5% (inactive)
